Test results from PubChem BioAssay AID1159580 (chemical genetic matrix, 2015).
“And” between values parts separate entries of the source, which are not always exact repeats. Equal entries are not always repeated. The campaign covered roughly 5,500 compounds. About 2,000 (36%) were called active. About 18% were inconclusive and are not listed. Cut-off read from the data, not from the text of the source: active = normalized growth mostly below about 0.91 (no sharp cut-off); inconclusive = no clear call, values can overlap the other calls; inactive = mostly above about 0.92. This is one part of the list.

Test: chemical genetic growth profiling, strain panel (AID 1159580);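 note: tested at 20 µM; growth read once vehicle control cultures reached saturation at 30 °C; 1 = growth at the plate median or of vehicle wells; lower values mean less growth of the strain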
Settings: S. cerevisiae deletion strains, growth OD

Measured: normalized growth

NCC(=O)CCC(=O)O
inactive: locus YAL013W, strain DEP1, hits give low values 1.01 | locus YAL021C, strain ccr4, hits give low values 1 | locus YAL026C, strain drs2, hits give low values 1.01 | locus YAL030W, strain snc1, hits give low values 0.99 | locus YBL061C, strain skt5, hits give low values 0.979 | locus YBR009C, strain hhf1, hits give low values 1.03 | locus YBR021W, strain FUR4, hits give low values 1.04 | locus YBR023C, strain chs3, hits give low values 0.995 | locus YBR171W, strain sec66, hits give low values 0.962 | locus YBR229C, strain ROT2, hits give low values 1.02 | locus YBR231C, strain swc5, hits give low values 0.968 | locus YBR279W, strain paf1, hits give low values 0.997 | locus YCL011C, strain gbp2, hits give low values 1 | locus YCL016C, strain dcc1, hits give low values 0.998 | locus YCL029C, strain bik1, hits give low values 0.995 | locus YCL061C, strain MRC1, hits give low values 0.983 | locus YCL069W, strain vba3, hits give low values 0.989 | locus YCR088W, strain abp1, hits give low values 0.987 | locus YDL005C, strain med2, hits give low values 0.96 | locus YDL035C, strain GPR1, hits give low values 1.02 | locus YDL040C, strain nat1, hits give low values 0.979 | locus YDL074C, strain BRE1, hits give low values 1.02 | locus YDL101C, strain DUN1, hits give low values 1.01 | locus YDL134C, strain PPH21, hits give low values 1.01 | locus YDL185W, strain tfp1, hits give low values 0.994 | locus YDL192W, strain arf1, hits give low values 0.992 | locus YDR001C, strain nth1, hits give low values 0.997 | locus YDR069C, strain doa4, hits give low values 0.979 | locus YDR101C, strain arx1, hits give low values 0.988 | locus YDR137W, strain rgp1, hits give low values 0.979 | locus YDR150W, strain NUM1, hits give low values 1.02 | locus YDR159W, strain sac3, hits give low values 1 | locus YDR162C, strain NBP2, hits give low values 1.01 | locus YDR195W, strain ref2 0.945 | locus YDR297W, strain sur2, hits give low values 0.99 | locus YDR318W, strain mcm21, hits give low values 0.978 | locus YDR334W, strain swr1, hits give low values 0.984 | locus YDR335W, strain msn5, hits give low values 0.995 | locus YDR388W, hits give low values 0.986 | locus YDR392W, strain spt3, hits give low values 1.05 | locus YDR502C, strain sam2, hits give low values 0.995 | locus YEL003W, strain gim4, hits give low values 0.992 | locus YEL037C, strain rad23, hits give low values 0.979 | locus YEL061C, strain CIN8 (second series), hits give low values 0.99 | locus YEL061C, strain CIN8, hits give low values 1.01 | locus YER015W, strain faa2, hits give low values 0.996 | locus YER016W, strain bim1, hits give low values 1.01 | locus YER110C, hits give low values 0.991 | locus YER111C, strain swi4, hits give low values 0.972 | locus YER155C, strain BEM2 (second series), hits give low values 0.955 | locus YER155C, strain BEM2, hits give low values 1.01 | locus YER167W, strain BCK2, hits give low values 1.01 | locus YFR010W, strain ubp6, hits give low values 0.973 | locus YGL078C, strain dbp3, hits give low values 0.99 | locus YGL086W, strain mad1, hits give low values 1 | locus YGL167C, strain pmr1, hits give low values 0.974 | locus YGL173C, strain kem1, hits give low values 0.971 | locus YGL227W, strain vid30, hits give low values 0.988 | locus YGL240W, strain doc1, hits give low values 0.965 | locus YGL248W, strain PDE1, hits give low values 1.01 | locus YGL253W, strain hxk2, hits give low values 1.01 | locus YGR078C, strain PAC10, hits give low values 1.02 | locus YGR135W, strain pre9, hits give low values 0.982 | locus YGR229C, strain SMI1, hits give low values 1.02 | locus YGR252W, strain gcn5, hits give low values 0.975 | locus YHR013C, strain ard1, hits give low values 0.964 | locus YHR027C, strain rpn1, hits give low values 1 | locus YHR030C, strain SLT2, hits give low values 1.01 and 1.03 | locus YHR079C, strain IRE1 (second series), hits give low values 0.982 | locus YHR079C, strain IRE1, hits give low values 1.03 | locus YHR094C, strain hxt1, hits give low values 0.99 | locus YHR129C, strain ARP1, hits give low values 1.01 | locus YHR142W, strain chs7, hits give low values 0.981 | locus YHR200W, strain rpn10, hits give low values 0.99 | locus YIL066C, strain RNR3, hits give low values 1.02 | locus YIL073C, strain SPO22, hits give low values 1.01 | locus YIL125W, strain kgd1, hits give low values 0.997 | locus YIR030C, strain dcg1, hits give low values 0.994 | locus YJL092W, strain hpr5, hits give low values 0.969 | locus YJL095W, strain BCK1 (second series), hits give low values 0.984 | locus YJL095W, strain BCK1, hits give low values 1.01 and 1.03 | locus YJL115W, strain asf1, hits give low values 0.967 | locus YJL129C, strain trk1, hits give low values 0.98 | locus YJL134W, strain LCB3, hits give low values 1.01 | locus YJL154C, strain vps35, hits give low values 0.979 | locus YJL164C, strain tpk1, hits give low values 1 | locus YJL166W, strain qcr8, hits give low values 0.924 | locus YJL168C, strain set2, hits give low values 0.984 | locus YJL187C, strain SWE1 (second series), hits give low values 1.01 | locus YJL187C, strain SWE1, hits give low values 0.982 | locus YJR043C, strain POL32, hits give low values 1.01 | locus YJR066W, strain TOR1, hits give low values 0.986
